From PubChem
HCMV inh: inhibitors of human cytomegalovirus; HFF cells, HCMV-luciferase reporter, 72 h; stronger effect = lower value; activity change, negative = inhibition, % at 57.5 µM; actives 4.5% (n = 410,000); AID 1259415; in the data active = activity change below about -60%; inconclusive = no clear call, values can overlap the other calls; inactive = above about -39%
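Human foreskin fibroblasts infected with luciferase-reporter HCMV at MOI 1 PFU/cell, compounds at two doses. Luciferase measured 72 h post infection; normalized to buffer-only basal and Salinomycin (10uM) controls.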
Pf growth 48h: P. falciparum growth inhibition at 48 hours (one generation); actives 5.9% (n = 310,000); Potency, µM (highest dose often 28.7 µM), hits mostly inhibitors; P. falciparum luciferase growth in erythrocytes, 48 h
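Luminescence readout; reporter = integrated firefly luciferase in P. falciparum. RBC culture at 2% hematocrit, 0.1% parasitemia final, 37 C/5% CO2; decreased signal taken as growth inhibition.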
CHX counter: counter-screen for Shiga toxin inhibitors: cycloheximide protein synthesis inhibition | cell reporter, cycloheximide protein synthesis inhibition counterscreen | actives 12% (n = 300,000) | max response, % | AID 2314; in the data active = max response mostly above about 13%, no sharp cut-off; inactive = mostly below about 14%; note: read at 38.3 µM for the half of the compounds with a filed dose
Shiga toxin inh: Shiga toxin inhibition; Vero cells, Shiga toxin protein synthesis inhibition reporter; inhibition, % at 38.7 µM; actives 9.2% (n = 290,000); AID 2315; in the data active = inhibition mostly above about 28%, no sharp cut-off; inactive = mostly below about 43%
Pf growth 96h: P. falciparum growth inhibition at 96 hour, primary screen for plastid delayed-death inhibitors. P. falciparum luciferase reporter growth, 96 h. Potency, µM (titrated, usually from 28.7 µM), actives largely listed as inhibitors. actives 6.9% (n = 320,000)
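96 h incubation, 37 C, 5% CO2, of luciferase-reporter P. falciparum-infected RBCs (2% hematocrit, 0.05% parasitemia final) with test compounds; endpoint luminescence.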
Numbers stand for hits; - = inactive; ? = inconclusive; . = no result shown. Sampled rows, rich in hits. Any-hit rate of the full collection: about 20%. Unless noted, calls come from the whole dose curve; as a rule, active = well fitted inhibition curve with a large enough effect; inconclusive = small, poorly fitted or top-dose-only effect, or another doubt; inactive = no such curve, though single readings can be large or run the other way.

SMILES | HCMV inh | Pf growth 48h | CHX counter | Shiga toxin inh | Pf growth 96h
CCN(CC)CCN(C(=O)c1ccc(CN2CCCCC2)o1)C(C(=O)NC1CCCCC1)c1ccc(F)cc1 (centres undefined) | - | - | 42 | 60 | -
CCN1C(=O)[C@@H]2[C@@H](c3ccc(-c4ccc(C(C)=O)cc4)cc3)N3CCCC[C@@]3(C(=O)OC)[C@@H]2C1=O | - | 10.4µM | . | . | 11.7µM
COc1cc([N+](=O)[O-])cc(/C=N/NC(=O)C(C)Nc2cccc3ccccc23)c1O (centres undefined) | -61.4 | ? | - | - | -
O=S(=O)(CCN1CCCCC1)CCS(=O)(=O)CCN1CCCCC1 | - | . | . | . | .
CN(C)S(=O)(=O)c1cccc(NC(=O)CCc2nc3sc4c(c3c(=O)[nH]2)CCCC4)c1 | -67 | ? | . | . | ?
CCOc1ccc(N=C/C=C/c2ccccc2)c(O)c1 | - | - | 22 | 64 | -
CCN(c1ccc(OC)cc1)S(=O)(=O)c1nnc(NC(=O)COc2ccccc2)s1 | - | - | - | - | ?
O=NCc1ccc([N+](=O)[O-])o1 | . | ? | . | . | 13.5µM
CCN(C(=O)CN1C(=O)NC2(CCCc3ccccc32)C1=O)c1ccc(F)cc1 (centres undefined) | - | ? | . | . | ?
Cc1ccc(/C=N/n2c(C)cc(C)c(C#N)c2=O)cc1 | - | 14.7µM | - | - | 14.7µM
Cc1ccc(-c2csc3ncnc(N4CCN(c5ccccc5O)CC4)c23)cc1 | - | 9.3µM | - | - | 10µM
O=[N+]([O-])c1ccc2cccnc2c1 | - | . | . | . | .
COc1ccc(NC(=O)C2CCN(Cc3cnn(-c4ccccc4)c3-n3cccc3)CC2)cc1OC | - | ? | 34 | 49 | -
CCOC(=O)CN(C(=O)CSc1nnc2c(n1)[nH]c1ccc(F)cc12)c1ccccc1 | - | 13µM | - | - | -
O=C(O)CC(C(=O)O)C(=Cc1ccccc1)c1ccccc1 (centres undefined) | - | . | . | . | .
CCCCOc1cccc(-c2nnc(NC(=O)CSc3ccc(C)cc3)s2)c1 | -86 | - | - | - | ?
CCOc1ncccc1C(=O)Nc1ccc(C(=O)Nc2ccc(OC)cc2)cc1 | ? | ? | . | . | -
COc1ccc(C(=O)Nc2ccc(-c3nc4ccccc4s3)c(Cl)c2)cc1Cl | - | . | . | . | .
COc1ccc(Nc2nnc(SCC(=O)c3cc(C)n(CC4CCCO4)c3C)s2)cc1 (centres undefined) | - | 5.9µM | 43 | 112 | .
CCN1CCN(C2=C(NS(=O)(=O)c3ccc(Br)cc3)C(=O)c3ccccc3C2=O)CC1 | -112.1 | 2.62µM | - | - | ?
CCc1nc2ccc(C(=O)NCC3CCCCC3)cn2c1N(CCC(C)C)CCN(C)C | - | . | . | . | .
O=C(Nc1ccc(-c2nc3cccnc3s2)cc1)c1ccco1 | - | - | 34 | 74 | -
CCc1ccc(/C=C2/C(=O)N(C)C(=S)N2CC(=O)OC)s1 | - | - | - | - | -
CC(=O)c1ccc(NC(=O)c2ccc(-c3ccc(Cl)cc3)o2)cc1 | - | . | . | . | .
Cc1cccc(/C=N/n2c(-c3ccccn3)n[nH]c2=S)c1 | . | - | 35 | 47 | -
SMILES | HCMV inh | Pf growth 48h | CHX counter | Shiga toxin inh | Pf growth 96h
COc1cc(NC(=O)COC(=O)CCOc2ccc(C)cc2)cc(OC)c1 | - | - | - | - | ?
N#Cc1ccc(Oc2ccc(C#N)c(C#N)c2)cc1C#N | - | . | . | . | .
C[C@H](CO)N1C[C@H](C)[C@H](CN(C)Cc2ccc(F)cc2)Oc2ncc(Br)cc2C1=O | - | . | . | . | .
Cc1ccc(-c2cc(-c3ccccc3Cl)[nH]n2)c(O)c1 | - | ? | 51 | 128 | -
O=C(Cc1ccccc1)NN=Cc1ccccc1 | - | . | . | . | .
CCOC(=O)C1CCN(S(=O)(=O)c2ccc3[nH]c4c(c3c2)CCCC4)CC1 | - | - | - | - | 10.4µM
Cc1ccc(CN2C(=O)c3ccccc3NC2c2cc(Br)ccc2O)cc1 (centres undefined) | -79.4 | ? | - | - | ?
COc1ccc(NC(=O)C(Sc2ccccc2)c2ccccc2)c(OC)c1 (centres undefined) | - | - | - | - | 2.6µM
CSc1ccc(Cl)c(C(=O)Nc2ccc(Cl)cn2)c1 | ? | - | - | - | 7.4µM
Cc1ccccc1-c1nc(CN2CCC(C(=O)NCCCN3CCCC(C)C3)CC2)c(C)o1 (centres undefined) | -63 | ? | - | - | -
O=C(NC1=NCCS1)c1cccc(OC(F)F)c1 | - | - | 36 | 76 | -
COC(=O)c1ccccc1NC(=O)Nc1ncccc1C | - | - | - | - | -
COc1ccc(NS(=O)(=O)c2cc(NC(=O)CCNC(C)=O)ccc2N2CCCCC2)cc1 | ? | 9.28µM | . | . | ?
O=C(COc1ccc(Br)cc1Br)NC1CCS(=O)(=O)C1 (centres undefined) | ? | - | . | . | -
